Data taken from PubChem BioAssay (NCATS).
Inconclusive results are not listed. Active and inactive are the calls of the source. Unless noted, the call rests on the fitted dose curve; in most records, active means well fitted curve in the direction sought with a large enough effect; inconclusive means small, poorly fitted or top-dose-only effect, or another doubt; inactive means no such curve, though single readings can be large; an effect the other way counts as inactive or inconclusive.

Key:
[1] = HEK-293 Cancer Cell Toxicity qHTS against the NCATS CANVASS Library (AID 1347355)
Method in brief: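 1000 cells/well, 4 h pre-incubation 37 °C/5% CO2; 11-pnt titration; 72 h; CellTiter-Glo 15 min RT, luminescence.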

[2] = HPAF-II 24hr Apoptosis Induction qHTS against the NCATS CANVASS Library (AID 1347356)
Method in brief: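 500 HPAF-II cells/well; compounds in 11-pnt qHTS; 24 h, 37 C/5% CO2; Caspase-Glo 3/7 added, 15 min RT dark; luminescence read. Doxorubicin control.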

[3] = HEK293 18hr Apoptosis Induction qHTS against the NCATS CANVASS Library (AID 1347357)
Method in brief: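 Caspase-Glo 3/7 luminescence (15 min, room temperature) measured apoptosis after an 18-hour, 37 degrees C exposure of HEK293 cells (500 cells/well) to compounds in 11 points.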

[4] = HPAF-II 12hr Apoptosis Induction qHTS against the NCATS CANVASS Library (AID 1347358)
Method in brief: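 Caspase-Glo 3/7 luminescence (DEVD substrate) reports caspase activity in HPAF-II cells after 12 h compound treatment at 37 degrees C. Compounds were tested in an 11-point series. Doxorubicin served as control.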

[5] = HEK293 24hr Apoptosis Induction qHTS against the NCATS CANVASS Library (AID 1347359)
Method in brief: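 Caspase-3/7 activation measured as luminescence from the DEVD-based Caspase-Glo reagent, 15 min at room temperature, following 24-hour compound treatment of HEK293 cells.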

[6] = HPAF-II 18hr Apoptosis Induction qHTS against the NCATS CANVASS Library (AID 1347360)
Method in brief: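 Caspase-3/7 activation was measured with luminescent Caspase-Glo 3/7 reagent (15 min, RT) in HPAF-II cancer cells (500 cells/well). Before detection, cells had been treated for 18 h at 37 C with compounds (11 points).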

[7] = HEK293 12hr Apoptosis Induction qHTS against the NCATS CANVASS Library (AID 1347361)
Method in brief: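 HEK293 cells (500/well, DMEM + 10% FBS) were exposed to natural products across an 11-point series for 12 hours at 37 degrees C. Caspase-3/7 activity was then measured with DEVD luciferase luminescence after 15 min at room temperature.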

[8] = test system: NAD(P)H diaphorase (Clostridium kluyveri); assay: Diaphorse counterscreen qHTS: Assay Interference Panel against the NCATS CANVASS Library (AID 1347362)
Method in brief: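 Counterscreen for coupling-enzyme interference: resorufin fluorescence from resazurin/NADH turnover, read after 5 min at room temperature. Compounds were tested over an 11-point series after 15 min dark preincubation with diaphorase in PBS-Tween.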

[9] = biological target: Luciferin 4-monooxygenase (Photinus pyralis) (UniProt P08659); assay: Firefly luciferase counterscreen qHTS: Assay Interference Panel against the NCATS CANVASS Library (AID 1347363)
Sequence of Luciferin 4-monooxygenase (Photinus pyralis) (P08659 whole entry, looked up): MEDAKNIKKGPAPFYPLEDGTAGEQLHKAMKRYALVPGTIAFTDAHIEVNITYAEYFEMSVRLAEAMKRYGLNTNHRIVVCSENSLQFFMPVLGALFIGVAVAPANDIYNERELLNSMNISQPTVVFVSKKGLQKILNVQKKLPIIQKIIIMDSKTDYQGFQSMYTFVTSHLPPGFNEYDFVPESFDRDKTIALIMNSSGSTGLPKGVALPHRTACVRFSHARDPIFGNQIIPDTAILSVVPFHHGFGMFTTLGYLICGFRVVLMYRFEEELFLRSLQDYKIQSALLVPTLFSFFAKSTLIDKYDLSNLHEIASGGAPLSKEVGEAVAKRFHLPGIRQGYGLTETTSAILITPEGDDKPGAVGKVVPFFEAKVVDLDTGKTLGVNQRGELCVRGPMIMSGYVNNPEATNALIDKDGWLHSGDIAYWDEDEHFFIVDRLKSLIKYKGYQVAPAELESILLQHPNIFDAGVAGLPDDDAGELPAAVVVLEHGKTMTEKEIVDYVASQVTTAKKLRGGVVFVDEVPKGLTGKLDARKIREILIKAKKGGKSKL
Method in brief: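 Luminescence inhibition readout: compounds (11-point qHTS) sat 15 min at room temperature with substrate mix (0.013 mM luciferin and ATP), then firefly luciferase was added and signal read 5 min later.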

[10] = KB-8-5-11 Cancer Cell Toxicity qHTS against the NCATS CANVASS Library (AID 1347364)
Method in brief: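 CellTiter-Glo luminescence after 72 h exposure; 500 KB-8-5-11 cells/well, DMEM/10% FBS, 37C, 5% CO2; compounds in 11-pt qHTS. Follow-up confirmation included medium with 1uM tariquidar.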

[11] = qHTS for ATAD5 Agonist screened against the NCATS CANVASS Library (AID 1347367)
Method in brief: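 Genotoxicity via ATAD5-luciferase luminescence after 16 h compound exposure (11-point series) at 37C in HEK293T-ATAD5 cells. CellTiter-Fluor viability read precedes the luminescence read; MMS serves as positive control.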

[12] = MCF7 Cancer Cell Toxicity qHTS against the NCATS CANVASS Library (AID 1347369)
Method in brief: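 Cytotoxicity was measured as CellTiterGlo luminescence (ATP) after 72 h at 37 °C. The cells were MCF7 at 500 per well, with an 11-point compound concentration series.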

[13] = qHTS for ATAD5 Antagonist screened against the NCATS CANVASS Library (AID 1347370)
Method in brief: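 HEK293T-ATAD5 luc reporter, 2000 cells/well; 5hr attach; cpd + 10 uM 5-FUrd; 16hr 37C, 5% CO2. Readouts: CellTiter-Fluor fluorescence (1hr), then Amplite luciferase luminescence (30min RT).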

[14] = biological target: Nuclear receptor subfamily 1 group I member 3 (Homo sapiens) (UniProt Q14994); assay: qHTS for Constitutive Androstane Receptor (CAR) Antagonist screened against the NCATS CANVASS Library (AID 1347372)
Sequence of Nuclear receptor subfamily 1 group I member 3 (Homo sapiens) (Q14994 whole entry, looked up): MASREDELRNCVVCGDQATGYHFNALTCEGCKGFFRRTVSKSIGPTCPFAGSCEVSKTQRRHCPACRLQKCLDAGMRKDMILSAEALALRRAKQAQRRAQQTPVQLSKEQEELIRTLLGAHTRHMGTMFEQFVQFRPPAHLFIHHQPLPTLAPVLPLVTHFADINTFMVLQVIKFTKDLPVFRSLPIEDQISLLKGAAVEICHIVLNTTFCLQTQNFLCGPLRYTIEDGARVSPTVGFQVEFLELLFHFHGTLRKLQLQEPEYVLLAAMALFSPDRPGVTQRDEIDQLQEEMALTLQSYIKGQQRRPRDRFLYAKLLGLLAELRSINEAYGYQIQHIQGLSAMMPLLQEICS
Method in brief: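 Antagonist mode: compound added alongside 50 nM CITCO to HepG2-hCAR-CYP2B6 reporter cells, 24hr at 37C. Viability by CellTiter-Fluor fluorescence, then CAR-driven luciferase by ONE-Glo luminescence.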

[15] = biological target: Nuclear receptor subfamily 1 group I member 3 (Homo sapiens) (UniProt Q14994); assay: qHTS for Constitutive Androstane Receptor (CAR) Agonist screened against the NCATS CANVASS Library (AID 1347373)
Method in brief: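 Luciferase read-out (ONE-Glo, 30 min RT) of CYP2B6-2.2kb promoter activity in double-stable HepG2-hCAR cells after 24hr compound exposure with 1.5uM PK11195 present; viability measured first by CellTiter-Fluor.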

[16] = 10-beta competent E. coli microbial cell viability qHTS against the NCATS CANVASS Library (AID 1347376)
Method in brief: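 Luminescence from BacTiter-Glo ATP detection served as the viability read-out; bacteria (0.2 OD) had been incubated overnight at 37C with pin-transferred compounds at 11 concentrations.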

[17] = qHTS for H2AX Agonists against the NCATS CANVASS Library (AID 1347378)
Method in brief: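 Phospho-H2AX (S139) in CHO-K1 lysates measured by HTRF, reported as 665/615 nm emission ratio after 24 hr antibody incubation at room temperature. Cells were first treated with a compound series for 3 hr at 37C (0.76% DMSO final).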

[18] = qHTS for Inflammasome Signaling Inhibitors: IL-1-beta AlphaLISA screen against the NCATS CANVASS Library (AID 1347379)
Method in brief: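 THP-1, 1 hr compound pre-incubation, then LPS 250 ng/mL + ATP 1.25 mM (final); 16 hr total with compound; IL-1B AlphaLISA, ex 680/em 615 nm; 11-point qHTS, up to 57.5 uM final.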

[19] = qHTS for Antimalaria activity screened against the NCATS CANVASS Library (AID 1347380)
Method in brief: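 SYBR Green fluorescence (ex 485, em 535 nm) read after saponin/Triton lysis and 18 h further incubation; Dd2 asexual blood-stage parasites, 72 h compound exposure, 11-pt concentration series, 2.5% hematocrit, 0.3% parasitemia.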

[20] = Inflammasome Signaling qHTS Counterscreen: IL-1-beta AlphaLISA counterscreen against the NCATS CANVASS Library (AID 1347381)
Method in brief: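 Here, no cellular stimulation occurs; compounds in an 11-point series meet 4 pg purified IL-1-beta directly. Bead-based AlphaLISA detection follows (1 h acceptor/antibody, then 30 min donor, dark, room temperature), with excitation at 680 nm.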

[21] = Cytotoxicity qHTS for assessment of Hepg2 cells membrane integrity screened against the NCATS CANVASS Library (AID 1347387)
Method in brief: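 LDH release read by fluorescence (560 nm ex/590 nm em) after CytoTox-ONE addition and 10 min RT; signal tracks lysed cells. HepG2, 2000 cells/well, plated overnight; compound 5 hr, 37C, 5% CO2, final 0.59 nM - 46 uM, 11 points.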

[22] = qHTS for Activators of p53 Stress Response Pathway screened against the NCATS CANVASS Library (AID 1347388)
Method in brief: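 Beta-lactamase reporter driven by p53 response elements in HCT-116 cells, read as the 460 nm/530 nm emission ratio after CCF4 loading, following 16 h of exposure to an 11-point series. Cell viability was measured in the same wells by CellTiter-Glo luminescence.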

[23] = qHTS assay for small molecule disruptors of mitochondrial membrane potential screened against the NCATS CANVASS Library (AID 1347389)
Method in brief: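 Red/green fluorescence ratio read-out: J-aggregates ex 540/em 590 nm, monomers ex 490/em 535 nm. HepG2, 1 hr compound treatment, then 30 min Mito-MPS dye at 37C. 11-pt qHTS concentration series.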

[24] = qHTS for activators of dead-cell proteases activity screened against the NCATS CANVASS Library (AID 1347392)
Method in brief: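 Luminescent dead-cell protease readout (AAF-aminoluciferin, 15 min, room temperature) after 5 h compound treatment of HepG2 cells (2000/well, pre-attached 18 h). Eleven concentrations.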

[25] = Vero-766 cells viability qHTS against the NCATS CANVASS Library: Counterscreen for Zika virus inhibition assay (AID 1347394)
Method in brief: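 CellTiter Glo luminescence measured cytotoxicity after 72 h at 37C in uninfected Vero 766 cells, plated at 1000 cells/well. Compounds were applied in an 11-point series. Wells without cells defined 100% inhibition.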

[26] = qHTS for inhibitors of Wild type Zika virus screened against the NCATS CANVASS Library (AID 1347396)
Method in brief: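 Luminescent CellTiter Glo read-out of virus-induced cytotoxicity, 72 h post-infection, in Vero 766 cells. Compounds were tested at 11 concentrations; uninfected, vehicle-treated wells defined 100% inhibition.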

[27] = Viability qHTS for inhibitors of the SERCaMP assay screened against the NCATS CANVASS Library (AID 1347400)
Method in brief: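 CellTiter-Glo luminescence readout after 48 h compound exposure (11-pnt qHTS series) of SH-SY5Y-GLuc SERCaMP MJH297 cells seeded at 1000 cells/well; bortezomib positive control.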

[28] = Redox Reaction Profiling qHTS: Assay Interference Panel against the NCATS CANVASS Library (AID 1347401)
Method in brief: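 Redox-cycling liability assessed as DTT-driven conversion of resazurin (5 uM, with 200 uM DTT, HEPES pH 7.3) to fluorescent resorufin. Fluorescence at 525/598 nm measured initially and after 15 min dark incubation.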

[29] = qHTS for inhibitors of Rabies Virus screened against the NCATS CANVASS Library (AID 1347402; calls by dose curve)
[30] = NCATS anti-infectives library activity on HEK293 viability as a counter-qHTS vs the C. elegans viability qHTS (AID 1745854)
Method in brief: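 CellTiter-Glo luminescence, read on a CCD imager, scored viability of HEK293 cells after 24 hr compound exposure at 37C. Library tested in several concentrations, 1:5 steps, up to 41.7 uM; digitonin served as control.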

[31] = NCATS anti-infectives library activity on the primary C. elegans qHTS viability assay (AID 1745855; calls by dose curve)
Method in brief: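 Titration-based screen in worms: eggs hatched overnight in M9, L1 larvae fed TOP10 capsules in S medium with compound, incubated 21 °C for 7 days; fluorescent objects gated by size and intensity at days 0, 3 and 7.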

Measured: Potency

CN(C)Cc1c[nH]c2ccccc12
inactive: all assays above
